Test in all cases: DAPPL (digital affinity profiling via proximity ligation, sequencing); 10 mM Tris-HCl pH 7.5, 50 mM NaCl, 1 mM DTT, 4% glycerol, room temperature, 30 min; GST-TFs on glutathione beads, 16-mer random dsDNA library, 0.1% formaldehyde crosslink after washing; high values mean tight binding
Assay [1] has as its target T1, FLI1 (Homo sapiens, UniProt Q01543 1-452).
T1 sequence: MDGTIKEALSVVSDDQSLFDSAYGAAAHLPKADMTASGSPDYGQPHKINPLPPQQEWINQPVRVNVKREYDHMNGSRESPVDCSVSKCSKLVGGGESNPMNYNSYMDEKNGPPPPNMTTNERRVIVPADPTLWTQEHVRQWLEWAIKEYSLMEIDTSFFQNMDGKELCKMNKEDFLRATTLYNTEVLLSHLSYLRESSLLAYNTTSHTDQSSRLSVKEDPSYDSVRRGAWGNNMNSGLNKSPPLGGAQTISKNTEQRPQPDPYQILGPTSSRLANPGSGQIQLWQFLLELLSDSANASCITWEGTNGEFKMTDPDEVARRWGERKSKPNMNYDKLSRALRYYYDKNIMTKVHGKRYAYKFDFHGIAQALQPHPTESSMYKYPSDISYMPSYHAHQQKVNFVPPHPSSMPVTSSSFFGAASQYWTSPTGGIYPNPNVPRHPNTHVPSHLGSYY
Conditions: protein: recombinant; tags: N-terminal GST; dsDNA, one strand shown. A digest of the protocol: (§1)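 Binding signal is given per hexamer as its read frequency for a factor divided by its frequency in the tag-only sample. GST-fused human transcription factors were expressed in yeast, captured on glutathione beads, barcoded with DNA and pooled with that sample, then incubated with 200 nmole of a 16-mer random double-stranded DNA library in Tris/NaCl/DTT/glycerol buffer for 30 min at room temperature. The pools were then washed, crosslinked, proximity-ligated, amplified by PCR and sequenced on an Illumina NextSeq500.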

Assay [2] deals with T2, ELK1 (Homo sapiens, UniProt P19419 1-428).
T2 sequence: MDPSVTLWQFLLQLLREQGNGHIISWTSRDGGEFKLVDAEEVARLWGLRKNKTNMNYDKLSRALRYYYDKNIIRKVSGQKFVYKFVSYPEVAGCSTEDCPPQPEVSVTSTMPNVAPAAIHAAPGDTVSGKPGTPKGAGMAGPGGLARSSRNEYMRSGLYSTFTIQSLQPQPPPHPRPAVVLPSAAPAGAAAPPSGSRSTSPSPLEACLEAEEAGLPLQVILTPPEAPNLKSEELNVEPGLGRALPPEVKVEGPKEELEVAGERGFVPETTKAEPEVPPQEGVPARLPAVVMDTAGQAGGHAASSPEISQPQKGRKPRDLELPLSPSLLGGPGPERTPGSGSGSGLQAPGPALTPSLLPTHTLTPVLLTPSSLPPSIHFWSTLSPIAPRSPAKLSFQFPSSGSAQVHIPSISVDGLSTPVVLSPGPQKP
Conditions: protein: recombinant; tags: N-terminal GST; dsDNA, one strand shown. A digest of the protocol:
as §1

Assay [3] concerns the target T3, GABPA (Homo sapiens, UniProt Q06546 1-454).
T3 sequence: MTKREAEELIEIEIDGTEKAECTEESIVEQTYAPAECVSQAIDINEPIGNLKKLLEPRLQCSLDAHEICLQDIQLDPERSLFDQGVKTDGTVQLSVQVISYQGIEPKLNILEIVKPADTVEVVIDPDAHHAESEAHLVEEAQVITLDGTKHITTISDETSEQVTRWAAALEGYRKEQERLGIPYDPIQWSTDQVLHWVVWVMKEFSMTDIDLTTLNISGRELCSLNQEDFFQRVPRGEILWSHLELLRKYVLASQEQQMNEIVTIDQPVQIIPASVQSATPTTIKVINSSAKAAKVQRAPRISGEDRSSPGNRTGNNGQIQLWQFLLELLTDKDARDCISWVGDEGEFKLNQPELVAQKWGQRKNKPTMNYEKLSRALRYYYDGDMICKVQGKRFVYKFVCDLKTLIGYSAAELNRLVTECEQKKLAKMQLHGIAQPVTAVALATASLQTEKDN
To be noted: protein: recombinant; tags: N-terminal GST; dsDNA, one strand shown. In outline: as §1

Assay [4] has as its target T4, ERG (Homo sapiens, UniProt P11308 1-479).
T4 sequence: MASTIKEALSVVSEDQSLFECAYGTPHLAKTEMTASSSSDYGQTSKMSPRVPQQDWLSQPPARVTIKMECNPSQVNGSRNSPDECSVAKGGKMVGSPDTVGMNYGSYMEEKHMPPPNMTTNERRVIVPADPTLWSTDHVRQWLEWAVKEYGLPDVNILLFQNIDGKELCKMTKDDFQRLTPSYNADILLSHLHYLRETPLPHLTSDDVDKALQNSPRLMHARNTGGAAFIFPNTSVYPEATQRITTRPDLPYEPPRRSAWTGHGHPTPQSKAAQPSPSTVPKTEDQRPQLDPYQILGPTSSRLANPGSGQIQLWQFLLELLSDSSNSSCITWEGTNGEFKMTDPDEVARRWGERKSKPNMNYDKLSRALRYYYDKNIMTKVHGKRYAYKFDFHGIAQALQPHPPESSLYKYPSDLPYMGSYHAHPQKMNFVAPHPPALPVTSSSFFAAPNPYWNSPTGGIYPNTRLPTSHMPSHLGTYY
To be noted: protein: recombinant; tags: N-terminal GST; dsDNA, one strand shown. In outline: as §1

Assay [5] deals with ELF1 (Homo sapiens, UniProt P32519 1-619). To be noted: protein: recombinant; tags: N-terminal GST; dsDNA, one strand shown. In outline: as §1
The target of assay [6] is T5, EHF (Homo sapiens, UniProt Q9NZC4 1-300).
T5 sequence: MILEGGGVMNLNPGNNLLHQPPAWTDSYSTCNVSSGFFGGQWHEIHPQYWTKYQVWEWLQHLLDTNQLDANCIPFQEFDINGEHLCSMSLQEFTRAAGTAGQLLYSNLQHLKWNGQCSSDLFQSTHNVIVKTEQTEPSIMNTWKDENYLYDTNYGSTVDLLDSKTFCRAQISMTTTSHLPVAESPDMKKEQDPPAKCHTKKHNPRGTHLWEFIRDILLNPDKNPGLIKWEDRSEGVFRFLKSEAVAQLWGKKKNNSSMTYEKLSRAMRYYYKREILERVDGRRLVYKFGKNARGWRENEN
To be noted: protein: recombinant; tags: N-terminal GST; dsDNA, one strand shown. In outline: as §1

Assay [7] deals with SPI1 (Homo sapiens, UniProt P17947 1-270). To be noted: protein: recombinant; tags: N-terminal GST; dsDNA, one strand shown. A digest of the protocol:
as §1

For assay [8], the target named is SPIB (Homo sapiens, UniProt Q01892 1-262). Conditions: protein: recombinant; tags: N-terminal GST; dsDNA, one strand shown. A digest of the protocol:
as §1

Assay [9] deals with T6, ELK3 (Homo sapiens, UniProt P41970 1-407).
T6 sequence: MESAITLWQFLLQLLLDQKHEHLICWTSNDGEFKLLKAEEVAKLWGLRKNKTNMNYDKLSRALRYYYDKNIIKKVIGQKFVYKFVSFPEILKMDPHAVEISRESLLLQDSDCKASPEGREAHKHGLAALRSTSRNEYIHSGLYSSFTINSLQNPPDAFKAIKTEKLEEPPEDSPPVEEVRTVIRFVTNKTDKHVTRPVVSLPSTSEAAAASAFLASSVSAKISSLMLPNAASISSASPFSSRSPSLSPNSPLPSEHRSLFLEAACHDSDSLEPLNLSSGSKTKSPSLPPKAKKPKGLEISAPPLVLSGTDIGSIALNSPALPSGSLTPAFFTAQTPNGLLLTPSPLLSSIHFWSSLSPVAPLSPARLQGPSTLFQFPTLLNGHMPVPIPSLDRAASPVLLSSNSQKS
To be noted: protein: recombinant; tags: N-terminal GST; dsDNA, one strand shown. In outline:
as §1

The target of assay [10] is T7, FEV (Homo sapiens, UniProt Q99581 1-238).
T7 sequence: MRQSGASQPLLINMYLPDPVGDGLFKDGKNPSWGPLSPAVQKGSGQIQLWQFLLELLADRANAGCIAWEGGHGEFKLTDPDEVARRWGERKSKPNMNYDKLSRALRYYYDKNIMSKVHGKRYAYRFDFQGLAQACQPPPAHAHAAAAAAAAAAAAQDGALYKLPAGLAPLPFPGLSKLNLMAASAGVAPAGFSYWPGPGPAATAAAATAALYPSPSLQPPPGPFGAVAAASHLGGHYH
To be noted: protein: recombinant; tags: N-terminal GST; dsDNA, one strand shown. A digest of the protocol: as §1

Assay [11] concerns the target ETV5 (Homo sapiens, UniProt P41161 1-510). To be noted: protein: recombinant; tags: N-terminal GST; dsDNA, one strand shown. In outline:
as §1

Assay [12] addresses HSF1 (Homo sapiens, UniProt Q00613 1-529). To be noted: protein: recombinant; tags: N-terminal GST; chain copies: 3; dsDNA, one strand shown. A digest of the protocol: as §1
Assay [13] concerns the target T8, SPIC (Homo sapiens, UniProt Q8N5J4 1-248).
T8 sequence: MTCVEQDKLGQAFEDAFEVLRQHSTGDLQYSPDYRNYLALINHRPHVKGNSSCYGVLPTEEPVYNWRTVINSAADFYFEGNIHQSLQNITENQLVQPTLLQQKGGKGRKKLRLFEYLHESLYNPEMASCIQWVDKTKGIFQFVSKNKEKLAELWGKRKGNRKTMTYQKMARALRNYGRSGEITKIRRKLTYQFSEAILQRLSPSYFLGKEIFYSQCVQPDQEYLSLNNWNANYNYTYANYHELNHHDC
Conditions: protein: recombinant; tags: N-terminal GST; dsDNA, one strand shown. A digest of the protocol:
as §1

The target in assay [14] is ELF4 (Homo sapiens, UniProt Q99607 1-663). To be noted: protein: recombinant; tags: N-terminal GST; dsDNA, one strand shown. In outline:
as §1

Assay [15] has as its target T9, ELK4 (Homo sapiens, UniProt P28324-2 1-405).
T9 sequence: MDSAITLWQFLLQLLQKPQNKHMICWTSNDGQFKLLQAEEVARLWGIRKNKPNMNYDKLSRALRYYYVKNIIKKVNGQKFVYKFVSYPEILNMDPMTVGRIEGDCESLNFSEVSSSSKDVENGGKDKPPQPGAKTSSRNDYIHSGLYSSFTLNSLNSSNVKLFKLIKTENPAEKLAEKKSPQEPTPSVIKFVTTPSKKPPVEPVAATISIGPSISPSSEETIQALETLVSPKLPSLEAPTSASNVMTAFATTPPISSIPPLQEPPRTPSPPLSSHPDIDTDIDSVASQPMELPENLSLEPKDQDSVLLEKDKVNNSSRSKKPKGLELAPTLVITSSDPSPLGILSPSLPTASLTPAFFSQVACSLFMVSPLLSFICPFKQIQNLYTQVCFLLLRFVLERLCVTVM
Conditions: protein: recombinant; tags: N-terminal GST; dsDNA, one strand shown. In outline:
as §1

In assay [16] the target is T10, ETV2 (Homo sapiens, UniProt O00321 1-342).
T10 sequence: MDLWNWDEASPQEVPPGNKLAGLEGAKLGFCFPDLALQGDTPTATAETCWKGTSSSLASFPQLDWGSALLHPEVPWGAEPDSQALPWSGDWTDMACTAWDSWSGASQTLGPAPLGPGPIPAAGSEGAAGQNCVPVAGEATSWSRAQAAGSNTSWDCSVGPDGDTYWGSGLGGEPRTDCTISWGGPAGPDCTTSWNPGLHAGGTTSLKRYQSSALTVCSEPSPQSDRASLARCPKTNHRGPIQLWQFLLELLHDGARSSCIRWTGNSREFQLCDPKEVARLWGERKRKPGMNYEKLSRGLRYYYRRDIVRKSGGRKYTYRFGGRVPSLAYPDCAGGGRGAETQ
Conditions: protein: recombinant; tags: N-terminal GST; dsDNA, one strand shown. In outline: as §1

Assay [17] concerns the target T11, ELF3 (Homo sapiens, UniProt P78545 1-371).
T11 sequence: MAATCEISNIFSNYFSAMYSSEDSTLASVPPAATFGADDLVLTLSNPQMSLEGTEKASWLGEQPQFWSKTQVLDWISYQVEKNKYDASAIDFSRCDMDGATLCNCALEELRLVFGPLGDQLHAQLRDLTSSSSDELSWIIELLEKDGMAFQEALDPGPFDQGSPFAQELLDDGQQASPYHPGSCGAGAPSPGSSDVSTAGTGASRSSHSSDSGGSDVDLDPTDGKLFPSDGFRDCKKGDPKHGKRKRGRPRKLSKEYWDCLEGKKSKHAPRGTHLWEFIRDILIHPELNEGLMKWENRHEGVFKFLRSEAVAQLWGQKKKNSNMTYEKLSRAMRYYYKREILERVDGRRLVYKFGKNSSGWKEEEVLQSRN
Conditions: protein: recombinant; tags: N-terminal GST; dsDNA, one strand shown. In outline:
as §1

The target in assay [18] is CRX (Homo sapiens, UniProt O43186 1-299). Conditions: protein: recombinant; tags: N-terminal GST; dsDNA, one strand shown. In outline: as §1
Assay [19] has as its target ETV1 (Homo sapiens, UniProt P50549 1-477). To be noted: protein: recombinant; tags: N-terminal GST; dsDNA, one strand shown. In outline:
as §1

The source of these data is PMC7862700, “An all-to-all approach to the identification of sequence-specific readers for epigenetic DNA modifications on cytosine”.

Chain of ETV5 (P41161 whole entry): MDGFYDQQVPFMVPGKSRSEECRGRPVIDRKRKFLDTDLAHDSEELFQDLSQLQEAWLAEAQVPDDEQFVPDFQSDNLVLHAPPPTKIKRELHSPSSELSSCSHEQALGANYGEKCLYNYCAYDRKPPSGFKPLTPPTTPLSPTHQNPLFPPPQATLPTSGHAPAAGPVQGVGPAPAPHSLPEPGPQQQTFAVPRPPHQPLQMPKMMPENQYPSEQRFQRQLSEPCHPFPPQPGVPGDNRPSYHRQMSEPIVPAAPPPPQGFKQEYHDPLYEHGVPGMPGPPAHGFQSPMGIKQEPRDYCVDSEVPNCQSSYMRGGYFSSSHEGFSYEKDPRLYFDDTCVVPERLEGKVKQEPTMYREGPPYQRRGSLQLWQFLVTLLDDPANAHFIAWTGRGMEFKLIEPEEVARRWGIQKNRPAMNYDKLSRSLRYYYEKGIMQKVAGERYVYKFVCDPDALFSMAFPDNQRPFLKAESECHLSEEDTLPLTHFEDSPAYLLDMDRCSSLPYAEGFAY
Chain of ELF1 (P32519 whole entry): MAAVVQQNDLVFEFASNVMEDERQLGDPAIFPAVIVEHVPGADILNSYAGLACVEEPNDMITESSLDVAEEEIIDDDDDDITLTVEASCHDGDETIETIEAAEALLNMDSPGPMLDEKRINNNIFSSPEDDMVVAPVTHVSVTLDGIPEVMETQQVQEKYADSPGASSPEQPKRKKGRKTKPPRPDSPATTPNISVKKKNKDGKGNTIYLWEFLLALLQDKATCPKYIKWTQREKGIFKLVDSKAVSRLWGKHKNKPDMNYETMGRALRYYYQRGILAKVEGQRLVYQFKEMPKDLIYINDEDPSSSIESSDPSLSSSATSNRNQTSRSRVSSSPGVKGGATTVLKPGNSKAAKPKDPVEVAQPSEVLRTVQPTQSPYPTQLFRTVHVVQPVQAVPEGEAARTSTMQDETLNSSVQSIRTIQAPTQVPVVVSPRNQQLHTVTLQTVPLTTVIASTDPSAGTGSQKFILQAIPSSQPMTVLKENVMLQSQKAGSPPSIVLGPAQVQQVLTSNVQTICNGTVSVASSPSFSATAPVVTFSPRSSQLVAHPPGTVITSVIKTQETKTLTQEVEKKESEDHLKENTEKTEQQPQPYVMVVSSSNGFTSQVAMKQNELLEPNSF
Chain of SPIB (Q01892 whole entry): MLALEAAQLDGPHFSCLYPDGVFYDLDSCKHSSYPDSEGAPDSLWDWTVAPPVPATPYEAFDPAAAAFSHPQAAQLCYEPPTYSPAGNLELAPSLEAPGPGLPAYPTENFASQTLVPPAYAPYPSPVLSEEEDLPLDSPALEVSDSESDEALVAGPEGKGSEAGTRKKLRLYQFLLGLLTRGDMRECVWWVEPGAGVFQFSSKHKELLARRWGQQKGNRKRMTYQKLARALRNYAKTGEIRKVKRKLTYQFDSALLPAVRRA
Chain of ELF4 (Q99607 whole entry): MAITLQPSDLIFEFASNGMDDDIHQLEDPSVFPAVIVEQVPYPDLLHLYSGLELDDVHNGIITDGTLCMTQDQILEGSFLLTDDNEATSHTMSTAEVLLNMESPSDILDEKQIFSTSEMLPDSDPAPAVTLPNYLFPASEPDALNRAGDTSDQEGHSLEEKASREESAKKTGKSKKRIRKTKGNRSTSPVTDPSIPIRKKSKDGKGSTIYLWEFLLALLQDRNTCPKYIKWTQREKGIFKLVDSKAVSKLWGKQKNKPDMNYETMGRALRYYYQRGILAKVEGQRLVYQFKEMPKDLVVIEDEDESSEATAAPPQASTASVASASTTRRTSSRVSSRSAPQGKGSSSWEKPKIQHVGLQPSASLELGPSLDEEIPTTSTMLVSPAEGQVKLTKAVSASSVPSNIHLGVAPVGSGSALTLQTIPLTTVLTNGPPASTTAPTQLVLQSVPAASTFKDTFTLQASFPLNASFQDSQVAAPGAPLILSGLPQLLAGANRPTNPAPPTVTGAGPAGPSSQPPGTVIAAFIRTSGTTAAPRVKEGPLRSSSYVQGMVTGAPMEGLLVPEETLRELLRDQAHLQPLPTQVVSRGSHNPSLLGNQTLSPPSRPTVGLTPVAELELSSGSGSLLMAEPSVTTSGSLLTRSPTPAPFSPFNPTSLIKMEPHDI
Chain of CRX (O43186 whole entry): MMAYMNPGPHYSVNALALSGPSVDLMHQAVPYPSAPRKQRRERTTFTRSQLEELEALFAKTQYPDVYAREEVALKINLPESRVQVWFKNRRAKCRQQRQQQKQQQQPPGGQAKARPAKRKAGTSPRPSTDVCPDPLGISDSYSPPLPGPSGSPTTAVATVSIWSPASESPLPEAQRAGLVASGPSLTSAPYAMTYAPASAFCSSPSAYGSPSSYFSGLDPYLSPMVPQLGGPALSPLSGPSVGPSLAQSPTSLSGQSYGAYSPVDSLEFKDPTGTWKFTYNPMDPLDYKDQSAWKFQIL
Chain of ETV1 (P50549 whole entry): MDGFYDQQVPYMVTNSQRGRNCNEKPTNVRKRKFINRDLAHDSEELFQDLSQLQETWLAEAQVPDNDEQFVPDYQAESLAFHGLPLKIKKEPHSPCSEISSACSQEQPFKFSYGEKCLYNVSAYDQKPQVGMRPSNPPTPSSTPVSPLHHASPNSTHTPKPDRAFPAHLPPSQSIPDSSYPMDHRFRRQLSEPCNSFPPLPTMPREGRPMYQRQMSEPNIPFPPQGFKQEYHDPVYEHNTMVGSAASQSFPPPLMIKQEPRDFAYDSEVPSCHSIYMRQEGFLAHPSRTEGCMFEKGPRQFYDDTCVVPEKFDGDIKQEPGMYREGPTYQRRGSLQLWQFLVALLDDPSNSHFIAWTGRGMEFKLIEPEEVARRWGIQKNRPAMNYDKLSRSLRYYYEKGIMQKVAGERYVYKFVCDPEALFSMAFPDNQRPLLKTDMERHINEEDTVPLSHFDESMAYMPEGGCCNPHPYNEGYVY
Chain of HSF1 (Q00613 whole entry): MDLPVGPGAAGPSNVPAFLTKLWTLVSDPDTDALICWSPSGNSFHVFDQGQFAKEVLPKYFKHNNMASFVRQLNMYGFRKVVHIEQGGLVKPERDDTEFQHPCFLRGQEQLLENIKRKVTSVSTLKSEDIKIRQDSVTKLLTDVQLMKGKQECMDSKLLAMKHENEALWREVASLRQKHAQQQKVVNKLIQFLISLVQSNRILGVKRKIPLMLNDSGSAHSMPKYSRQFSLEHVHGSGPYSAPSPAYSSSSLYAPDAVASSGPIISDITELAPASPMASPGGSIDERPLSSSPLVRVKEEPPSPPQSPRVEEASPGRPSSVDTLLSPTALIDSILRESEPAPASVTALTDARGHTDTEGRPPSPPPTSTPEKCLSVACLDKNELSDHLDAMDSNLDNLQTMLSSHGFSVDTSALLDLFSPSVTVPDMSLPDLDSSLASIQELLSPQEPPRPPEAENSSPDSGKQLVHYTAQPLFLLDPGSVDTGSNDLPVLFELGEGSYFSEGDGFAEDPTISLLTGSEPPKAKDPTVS

In the case of TGTATC, the binding signal in assay [1] is 1.65 fold enrichment (6-mer frequency, TF over GST control); in [2], 1.39 fold enrichment (6-mer frequency, TF over GST control); in assay [3] it was 1.45 fold enrichment (6-mer frequency, TF over GST control); in assay [4] it was 1.39 fold enrichment (6-mer frequency, TF over GST control); in assay [5] it was 1.38 fold enrichment (6-mer frequency, TF over GST control); in assay [6], 1.36 fold enrichment (6-mer frequency, TF over GST control). In addition, the binding signal in assay [7] was 1.37 fold enrichment (6-mer frequency, TF over GST control); in assay [8] it was 1.45 fold enrichment (6-mer frequency, TF over GST control); in [9], 1.44 fold enrichment (6-mer frequency, TF over GST control); in assay [10], 1.41 fold enrichment (6-mer frequency, TF over GST control); in assay [11] it was 1.4 fold enrichment (6-mer frequency, TF over GST control); in assay [12], 1.16 fold enrichment (6-mer frequency, TF over GST control). In addition, the binding signal was 1.46 fold enrichment (6-mer frequency, TF over GST control) in assay [13]; 1.44 fold enrichment (6-mer frequency, TF over GST control) in assay [14]; 1.46 fold enrichment (6-mer frequency, TF over GST control) in assay [15]; 1.36 fold enrichment (6-mer frequency, TF over GST control) in assay [16]; 1.41 fold enrichment (6-mer frequency, TF over GST control) in [17]; 1.15 fold enrichment (6-mer frequency, TF over GST control) in assay [18]. For the same sequence, the binding signal in [19] was 1.37 fold enrichment (6-mer frequency, TF over GST control).
